Assay outcomes deposited in PubChem BioAssay by National Center for Advancing Translational Sciences (NCATS).
Sampled rows, rich in hits. Any-hit rate of the full collection: about 6%.
D1 potentiator = human D1 dopamine receptor positive modulation; P21728; 360,000 tested, 0.036% active; potentiation, % at 10 µM; AID 504651; HEK293 TREx D1 cells, calcium flux, dopamine EC20 potentiation; in the data active means potentiation above about 30%; further: 0% is about no effect
Target sequence (P21728 whole entry, looked up): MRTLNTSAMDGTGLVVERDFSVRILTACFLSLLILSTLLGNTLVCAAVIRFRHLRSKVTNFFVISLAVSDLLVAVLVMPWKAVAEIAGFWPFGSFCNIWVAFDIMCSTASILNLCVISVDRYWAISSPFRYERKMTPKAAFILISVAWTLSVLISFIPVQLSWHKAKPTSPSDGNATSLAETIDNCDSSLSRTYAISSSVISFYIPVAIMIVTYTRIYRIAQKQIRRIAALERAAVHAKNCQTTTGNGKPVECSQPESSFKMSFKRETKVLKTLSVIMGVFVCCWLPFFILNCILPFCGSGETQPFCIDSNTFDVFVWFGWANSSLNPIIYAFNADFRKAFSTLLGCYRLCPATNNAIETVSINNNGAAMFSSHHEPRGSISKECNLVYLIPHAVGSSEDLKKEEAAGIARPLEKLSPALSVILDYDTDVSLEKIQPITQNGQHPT
D3 ag = D3 dopamine receptor (human) agonism; P35462; D3R DiscoveRx beta-arrestin cells, luminescence, 90 min; max activation, %; 410,000 tested, 0.58% active; in the data active means max activation above about 30%; further: 0% is about no effect
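Agonist-mode cell screen: cells plated at 1500/well and incubated overnight at 37 °C, then exposed to library compounds for 90 min at 37 °C. Detection reagent was added for 30–60 min at room temperature, and luminescence was read.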
DRD3 antagonist = blocks the human D3 dopamine receptor; P35462; D3R cells, DiscoveRx beta-arrestin luminescence, antagonist mode; stronger effect = lower value; max response, negative = inhibition, %; 360,000 tested, 2.5% active; in the data active means max response below about -50%; further: on the % scale 0 is the no-effect control and ±100 the full control effect
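Cells plated overnight at 1500 cells/well, then exposed to library compounds with dopamine controls for 90 minutes at 37 degrees C. DiscoveRx reagent added for 30–60 minutes at room temperature; luminescence read, quantitative HTS format.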
D1 antag = human D1 dopamine receptor antagonism | 360,000 tested, 3.2% active | P21728 | AID 504652 | HEK293 TREx D1 cells, calcium flux, dopamine EC80; stronger effect = lower value | activity change, negative = inhibition, % at 10 µM; in the data active means activity change below about -30%; further: on the % scale 0 is the no-effect control and ±100 the full control effect
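Antagonism measured as reduced calcium response to an EC80 dopamine addition following 180 s compound pre-read; cells were inducible HEK293 Trex D1 plated overnight at 30 C, read kinetically at 1 cycle/sec.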
D1 ag = agonists of human D1 dopamine receptor. AID 504660. 360,000 tested, 1% active. P21728. activation, % at 2 µM. HEK293 T-REx D1 cells, calcium flux, agonist mode; in the data active means activation above about 30%; further: 0% is about no effect
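Agonism was scored from calcium flux recorded over 180 s (1 read/s) after pintool compound addition, following a 10-cycle baseline. Cells were inducible force-coupled HEK293 TREx D1, plated overnight at 30 C and loaded with no-wash calcium dye.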
The depositor's hits bear a star; . = no result shown; ! = a repeat was not active.

SMILES	D1 potentiator	D3 ag	DRD3 antagonist	D1 antag	D1 ag
Cc1c(C)c2c(cc(C)c3c(-c4ccccc4)coc32)oc1=O	1	-4	.	19	0
COc1cc(NC(=O)Cn2nnnc2-c2ccccc2F)cc(OC)c1OC	-2	5	.	2	2
Cn1cc(/C=C2/SC(=O)N(CC(=O)Nc3ccc4c(c3)OCO4)C2=O)c2ccccc21	.	0	-84*	.	.
O=C(Nc1ccccc1C(=O)NC(Cc1c[nH]c2ccccc12)C(=O)O)c1ccco1 (configuration not stated)	-2	4	-55*	3	0
CCOc1ccc(-n2c(=O)c3c(C)c(C)sc3n(CC(=O)c3ccccc3)c2=O)cc1	0	9	.	3	-3
CC(O)[C@H]1CC[C@H]2[C@@H]3CC[C@@H]4C[C@@H](O)CC[C@]4(C)[C@H]3CC[C@]12C (some centres not stated)	.	13	.	.	.
CCOc1ccc(NC(=O)C2=NN(c3ccccc3)C(=O)CC2)cc1S(=O)(=O)N1CCCCC1	-1	4	0	-35*	5
c1ccc(-c2nc(N3CCCCCC3)c3ccccc3n2)nc1	3	-18	-127*	4	-2
C=CCn1c(SCc2c(C)noc2C)nc2ccccc2c1=O	-4	-11	-20	10	3
COc1ccc(C2N3CC4(C)CN2CC(c2ccccc2)(C3)C4=O)cc1 (configuration not stated)	6	3	.	2	-1
O=C(CN1CCN(C(=O)CCC(=O)N2CCC(c3ccccc3)=N2)CC1)Nc1cccc(F)c1	.	2	-15	.	.
Cc1cc(C(=O)OCC(=O)NC(=O)c2cccn2C)c2ccccc2n1	-4	-3	26	17	45*
C=CCN(CC=C)CC(O)CN(c1cc([N+](=O)[O-])ccc1OC)S(=O)(=O)c1ccccc1 (configuration not stated)	-4	-41	-84*	2	3
CC(C)(C)C1CCc2c(sc(NC(=O)c3cccs3)c2C(N)=O)C1 (configuration not stated)	33*	-3	-7	12	4
O=C(Nc1ccccc1)c1ccc(CN2CCC(Cc3ccccc3)CC2)cc1	.	-13	-51*	.	.
O=C1C2C(c3ccccc3)=NN(c3ccccc3)C2C(=O)N1c1ccccc1 (configuration not stated)	0	5	18	1	0
CCOc1ccc(N(C(C)C(=O)NN=C2CCCCCCC2)S(C)(=O)=O)cc1 (configuration not stated)	-8	3	0	-33*	0
O=C(CSc1cccc2cccnc12)N/N=C/c1cccc(O)c1	-1	2	19	4	3
COc1ccc(NC(=O)CSc2nnc(Cc3cccs3)n2-c2ccc(C)cc2)cc1	-4	81*	54	3	0
CN(C)c1ccc(-c2ccnc3c2CC(C)(C(=O)Nc2ccc(F)c(Cl)c2)O3)cc1 (configuration not stated)	.	69*	-24	.	.
Cc1ccc(-n2ncc(C(=O)NC3CCN(Cc4ccccc4)CC3)c2C2CCN(C(=O)OC(C)(C)C)CC2)cc1C	3	-9	.	3	3
O=C(Cc1cccc(F)c1)N1CCCC(CO)(Cc2ccc(F)cc2F)C1 (configuration not stated)	-3	-11	0	31	-1
Cc1ccc(OCCC(=O)OCC(=O)Nc2ccc3c(c2)OCO3)cc1	-6	0	16	-64*	4
CCOC(=O)c1ccc2c(c1)N(Cc1ccc(F)cc1Cl)C(=O)c1ccccc1S2	-2	7	.	-24	2
Cc1ccc(CNC(=O)C2CCC(=O)N(CCc3cccc(F)c3)C2)cc1 (configuration not stated)	-11	3	-7	-43*	2
SMILES	D1 potentiator	D3 ag	DRD3 antagonist	D1 antag	D1 ag
CSCCC(C(=O)Nc1c(C)cccc1C)N1CCN(C/C=C/c2ccccc2)CC1 (configuration not stated)	.	-12	-81*	.	.
O=C(N[C@@H](Cc1ccccc1)C(=O)CCl)OCc1ccccc1	-6	-66	-94*	-23	-1
CCc1noc(C)c1C(=O)Oc1ccc(N(C)S(=O)(=O)c2ccc(C)cc2)cc1	0	17	38	-7	18
CC(C)c1ccc(NC(=O)c2cc3sc(Cl)cc3n2C)cc1	-4	-21	.	10	7
CC(C)C[C@H]1C(=O)N2CCC[C@H]2[C@]2(O)O[C@](NC(=O)[C@@H]3C=C4c5cccc6[nH]c(Br)c(c56)C[C@H]4N(C)C3)(C(C)C)C(=O)N12	.	39*	.	.	.
Cn1c2ccccc2c(=O)c2ccc(F)cc21	-3	19	4	10	1
CSc1cccc(NC(=O)c2ccc(CN3CCc4ccccc4C3)cc2)c1	-5	-7	-96*	14	2
COCCn1c(SCC(=O)NNC(=O)c2cc(Cl)ccc2OC)nnc1-c1ccncc1	-5	-28	-100*	-2	0
COc1ccc(C(=O)NC(=S)NNC(=O)[C@H]2C[C@@H]2c2ccccc2)cc1OC	-3	7	11	-3	17
C=C(C(=O)Nc1ccccc1)c1ccc(C)cc1	3	4	-15	-49*	4
COc1cccc2cc(C(=O)N(Cc3cccs3)CC3CCCO3)c(=O)oc12 (configuration not stated)	-4	7	-2	-38*	1
CCc1cccc(NC(=O)C(Cc2ccccc2)NS(=O)(=O)c2ccc3c(c2)oc(=O)n3C)c1 (configuration not stated)	-3	2	.	-11	31*
CCCCCOC(=O)CC(C(=O)OCCCCC)N1CCCCC1 (configuration not stated)	-5	2	-19	0	0
CC(C)CN1CCC(=O)N([C@H](COc2ccccc2)c2ccccc2)CC1	-5	-60	-70*	0	0
O=C(Cn1c(=O)n(CCc2ccccc2)c(=O)c2cccnc21)Nc1ccc(F)cc1	-5	4	.	-13	0
CCCNC(=O)C(Cc1cccc(C#N)c1)NC(=O)c1ccc(C#N)cc1 (configuration not stated)	2	90*	-7	9	-1
N#Cc1cccc(NC(=O)COc2ccc(-n3ccnc3)cc2)c1	-4	-7	-19	-28	15
CC1CCN(C(=O)Cn2cc(SCC(=O)NCc3ccccc3Cl)c3ccccc32)CC1	4	-6	.	7	0
OC(COCc1ccc(Cl)cc1)CN1CCc2ccccc2C1 (configuration not stated)	3	-11	-72*	7	9
O=C(Cc1cccc(C(F)(F)F)c1)Nc1cccc(S(=O)(=O)N2CCCC2)c1	-10	-10	-7	-41*	11
COc1ccccc1COCC(O)CNCC1(N2CCCCC2)CCCCC1 (configuration not stated)	-7	-8	-60*	6	1
CCN(CC)c1ccc(NC(=O)c2ccc(Br)o2)c(C)c1	-9	2	-73*	-1	35*
CCOc1ccc(NC(=O)CNC(=O)c2ccc(OC)cc2)cc1	-2	0	5	4	4
Cc1ccc(OCC(=O)NCCNC(=O)c2cnccn2)cc1C	-3	-7	1	-7	39*
CCc1ccc(C(=O)N2CCCN(C)CC2)s1	-2	-7	5	-16	1
